We go through 40 molecules from PubChem BioAssay (NCI).

This is part of a sample that, as a whole, favours compounds with a hit. Of some 83,000 tested, about 20% had one in any assay.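 For each line, cells grew in 96-well plates with the test compound present at a single concentration for 48 hours.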 The source made the active and inactive calls.

The test relates to HL-60(TB) leukemia. As to the kind of experiment: NCI-60 one-dose screen, 48 h (100 = growth as untreated, 0 = no growth, -100 = all killed). Conditions: 10 µM unless noted. The method, then:
Growth inhibition of the HL-60(TB) human tumor cell line is measured as a screen for anti-cancer activity. Cells are grown in 96 well plates and exposed to the test compound for 48 hours. Compounds are tested at a single concentration, which is 10^-5 M for most compounds. The reported endpoint is percent growth (GI% or GIPRCNT), where numbers from 0 - 100% represent growth inhibition, and numbers from -100% - 0 represent cell death. For example, a value of 40 represents 60% growth inhibition. A value of 0 means no net growth occurred over the course of the experiment. A value of -40 indicates 40% of cells at the beginning of the experiment died by the end of the experiment. A value of -100 means all cells are dead at the end of the experiment.
NCI-60 Human Tumor Cell Lines Screen was performed using the standard one-dose NCI protocol, which is described in more detail at https://dtp.cancer.gov/discovery_development/nci-60/default.htm.
Compounds with GIPRCNT values below 10 were considered active. Activity score was based on GIPRCNT using the following formula: […]
Score is 0 for GIPRCNT values of 100 or above, 50 for GIPRCNT values of 0, and 100 for GIPRCNT values of -100.
On to `Cc1cc(-c2ccc3nc(N)sc3c2)nc2ccc3[nH]ncc3c12`, for which the growth is 25.8% (inactive).
For `O=C(/C=C/c1ccccc1Cl)Nc1ncc(Cc2cc(Cl)ccc2Cl)s1` the value was 3.08% (active); for `CCCCc1nc(/C=N/Nc2nc(Nc3ccccc3)nc(Nc3ccc(S(N)(=O)=O)cc3)n2)c(Cl)[nH]1`, 118% (inactive).
Take `C/C(CC1(O)C(=O)Nc2ccccc21)=N\O` (stereo not given): the growth is 97% (inactive).
To `CNc1ncc2cc(-c3ccc(-c4ncccc4F)cc3Cl)c(=O)n(CC3OCC(N)CO3)c2n1` (stereo not given) belongs 20.5% (inactive); to `O=C(NCc1ncc[nH]1)c1ccc(-c2nc3ccc4[nH]ncc4c3c3c2CCCC3)cc1`, -24.7% (active); to `NS(=O)(=O)c1ccc(Nc2nc(Nc3ccccc3)nc3nnc(SCC(=O)NC4CCCCC4)n23)cc1`, 106% (inactive).
For `NC(N)=Nc1ccc(Oc2cccc(Nc3cccc(C(F)(F)F)c3)c2)cn1` the value was -64.4% (active).
For `Clc1ccc2c(OCCCN3CCOCC3)c3oc4ccccc4c3nc2c1` the value was 42.1% (inactive).
`CS(=O)(=O)c1ncc(-c2ccccc2)cn1`: the growth was 103% (inactive).
As for `CCCCCc1ccc(S(=O)(=O)Nc2cccc(-c3csc(NC(=O)CNCCN(C)C)n3)c2)cc1`, the growth was 63% (inactive).
As for `CC1CCN(S(=O)(=O)c2ncsc2-c2ccccc2)CC1`, the growth was 72.3% (inactive).
For `CCOc1ccc(NC2=C(Cl)C(=O)c3nc(C)ccc3C2=O)cc1` the value was -46.4% (active); for `COc1ccccc1/C=C1\Oc2ccc(O)c(O)c2C1=O`, 76.1% (inactive).
To `FC(F)(F)c1cc(Nc2cccc(Oc3ccc(NC4=NCCN4)nc3)c2)ccc1Cl` belongs -52.5% (active); to `N/C(=N\c1nc2c(Br)cccc2s1)C(Br)Br`, 7% (active); to `Cn1ccnc1C(=O)/C=C/c1ccc(CNC(=O)c2ccc(Cl)cc2)cc1`, -25.5% (active).
To `CC1=C[C@H]2O[C@@H]3C[C@@H](O)[C@](C)([C@@]2(C)CC1)[C@@]31CO1` belongs -20.9% (active).
With `Cc1ccc(Cc2cnc(NC(=O)/C(C#N)=C/c3ccc(-c4ccc(Cl)cc4)o3)s2)cc1`, the growth was 88.5% (inactive).
To `O=C1/C(=C/c2cc(F)cc(F)c2)Cc2cc3c(cc21)OCO3` belongs 3.69% (active).
Take `CC(=O)c1cc(C(=O)c2ccc(Br)cc2)n2cc(C)cc(C)c12`: the growth is 83.3% (inactive).
`COc1cc(/C=C/C(=O)c2ccc(C)cc2)ccc1Oc1nc(NCCO)nc(N2CCOCC2)n1`: the growth was -26.7% (active).
To `COc1c(N2CC3CCCNC3C2)c(F)cc2c(=O)c(C(=O)N/N=C/c3ccc(N(C)C)cc3)cn(C3CC3)c12` (stereo not given) belongs 78.5% (inactive); to `Cn1ccnc1C(=O)/C=C/c1ccc(NC(=O)c2c(F)c(F)c(F)c(F)c2F)cc1`, 78.3% (inactive); to `O=C(CSc1nc2ccccc2c(=O)n1-c1ccccc1)N/N=C/c1ccc(Oc2ccc(Br)cc2)cc1`, 105% (inactive).
With `CC(C)NC(=O)c1cc(-c2ccc(NC(=O)Nc3ccc(N4CCOCC4)c(C(F)(F)F)c3)cc2)nc2cccnc12`, the growth is 12.6% (inactive).
To `CN1CCN(c2ccc(Nc3nc(NCCCNS(=O)(=O)c4ccc(C(F)(F)F)cc4)c4sccc4n3)cc2)CC1` belongs -47.4% (active); to `C=C(C)[C@@H]1CC[C@]2(C)[C@H](CC=C3[C@@H]4CC(C)(C)CC[C@]4(C(=O)NCC#CCN4CCN(C)CC4)CC[C@]32C)[C@@]1(C)CCC#N`, -47.9% (active).
To `O=C1c2c(c3c4cccnc4[nH]c3c3ccc4ccccc4c23)C(=O)N1CCN1CCCCC1` belongs 35.4% (inactive); to `Cn1ncc2c(C(=O)c3ccc(F)cc3)nc(C(C)(C)C)nc21`, 91.2% (inactive).
To `CN1C(=O)N(C)C2Nn3c(s/c(=C\c4ccccn4)c3=O)=NC21` (stereo not given) belongs 110% (inactive).
For the molecule `COc1cc(/C=N/n2cnc3oc(-c4ccccc4)cc3c2=N)cc(CN2CCCC2)c1O`, the growth is 64.9% (inactive).
To `Oc1cccc2ccc(-c3nnc(SCc4ccc(O)c5ncccc45)o3)nc12` belongs 13.7% (inactive); to `Cc1nn(-c2ccccc2)c2ncnc(N/N=C/c3cccc(O)c3)c12`, 35.3% (inactive).
For `COc1cc(-c2nnc(SCc3ccc(O)c4ncccc34)n2-c2ccccc2)cc(OC)c1OC` the value was -17.8% (active).
As to `CCOC(=O)c1c(NCC(=O)Nc2cccc([N+](=O)[O-])c2)sc2c1CCCC2`, the growth is 1.42% (active).
For `O=C(CN1CCN(c2cc(=O)n(-c3ccccc3)c3ccccc23)CC1)Nc1nc(-c2ccccc2)cs1` the value was 37.1% (inactive); for `Nc1nc(-c2cccc([N+](=O)[O-])c2)c(N=Nc2cccc(Cl)c2)s1`, 56.4% (inactive); for `COc1ccccc1/C=C/C=N/NC1=NC2C(S1)N(C)C(=O)N2C` (stereo not given), -22.1% (active).
For `O=C(NNc1nc2cc(F)c(F)cc2n2cccc12)c1cnccn1` the value was 3.67% (active).
